Screening data from PubChem BioAssay.
HCV inhibitor: HCV inhibition; Huh7.5.1 HCVcc-Cre infection, luciferase reporter, 44 h; Potency, µM (doses to about 41.8 µM), for inactives: top-dose activity change, negative = inhibition, most hits filed as inhibitors; 3.4% of 340,000 active; active = well fitted inhibition curve with a large enough effect; inconclusive = small, poorly fitted or top-dose-only effect, or another doubt; inactive = no such curve, though single readings can be large or run the other way
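Antiviral activity was scored by luciferase reporter output from cells infected with HCVcc-Cre (~0.5 moi) in presence of compound, 44 h infection period, cells seeded 1,000/well 4 h prior.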
Vaccinia mCherry: inhibitors of vaccinia virus infection (mCherry reporter signal); Vaccinia virus mCherry reporter infection, fluorescence; Potency, µM (highest dose often 36.5 µM), for inactives: at the top dose activity change, negative = inhibition, usual class: inhibitors; 0.63% of 310,000 active; AID 720579; calls by dose curve; tested in A549 cells; note: nearly all actives have a fitted effect of over 35% in size
Vaccinia Venus: vaccinia inhibition (Venus reporter); Potency, µM (top dose mostly 36.5 µM), for inactives: top-dose activity change, negative = inhibition, hits mostly inhibitors; Vaccinia virus Venus reporter expression, fluorescence; 0.46% of 330,000 active; calls by dose curve; tested in A549 cells; note: nearly all actives have a fitted effect of over 30% in size
Lassa entry inh: Lassa virus entry inhibition; Lassa virus pseudotype entry inhibition, cell reporter; Potency, µM (series often up to 37.9 µM), inactives show at the top dose activity change, negative = inhibition, usual class: inhibitors; 1.2% of 300,000 active; calls by dose curve; tested in HEK293 cells; note: nearly all actives have a fitted effect of over 50% in size
Marburg entry inh: Marburg virus entry inhibition; Marburg virus pseudotyped entry inhibition, cell reporter; Potency, µM (series often up to 37.8 µM), for inactives: at the highest dose activity change, negative = inhibition, actives largely listed as inhibitors; 1.8% of 300,000 active; calls by dose curve; tested in HEK293 cells
An asterisk follows results filed as active; i = inactive; ? = inconclusive; . = not tested or not shown; [ ] = dose if it differs, or a comment. Hits are enriched below; roughly 4.6% of the tested compounds scored in any of these assays. % is set by controls: 0 for no effect and ±100 for the full control effect; potency is the fitted concentration of half-maximal effect.

SMILES	HCV inhibitor	Vaccinia mCherry	Vaccinia Venus	Lassa entry inh	Marburg entry inh
CC(=O)Nc1ccc(C#Cc2ccc(NC(C)=O)cc2)cc1	-6%	-16%	-6%	7.3µM*	4.6µM*
CCn1c(-c2ccccc2F)nc2cc(C(=O)NCC3CCOCC3)cc(NC(C)=O)c21	.	-12%	-2%	.	.
COC(=O)c1ccccc1NC(=O)CSc1c2c(nc3ccc(Cl)cc13)CCCC2	.	-4%	-5%	0%[46.1 µM]	0%[46.1 µM]
CN(C)c1ccc(CN(Cc2ccco2)C(=O)COc2ccc(F)cc2)cc1	.	-16%	-13%	5.6µM*	?
Cc1cccc(CN2CCc3nnc(C(C)NC(=O)C4CCOCC4)n3CC2)c1 (centres undefined)	.	-9%	-6%	.	.
CN(C)CC/C=C1\c2ccc(F)cc2Sc2cc(F)c(Cl)cc21	13µM*	.	.	.	.
Cc1ccccc1-c1cc2c(c(OC3CCOC3)c1)OCCN(C(=O)Cn1cccn1)C2 (centres undefined)	.	i	-10%	.	.
O=C(CN1C(=O)CCC1=O)c1ccc(-c2ccccc2)cc1	28%	i	-10%	?	?
NS(=O)(=O)c1ccc(N=Nc2c(O)[nH]c3ccc(C(=O)NCCc4cnc[nH]4)cc23)cc1	.	.	.	5µM*	.
CCN(CC)C(=O)Cn1c(=O)n(-c2ccc(C)c(C)c2)c(=O)c2c3c(sc21)CCCCC3	.	-5%	-8%	12%[46.1 µM]	25%[46.1 µM]
Cc1cc(=O)oc2cc(OCC(=O)N/N=C/c3ccccc3O)ccc12	5%	?	-11%	-9%[46.1 µM]	2%[46.1 µM]
CCCCn1c(=O)[nH]c(=O)c2c1nc(Cn1ncc(Cl)c(Cl)c1=O)n2CCC	10µM*	?	?	?	?
Cc1cccc(OCc2nc(C#N)c(NCc3ccccc3Cl)o2)c1	.	-16%	-3%	16%[46.1 µM]	-29%[46.1 µM]
CC(=O)Nc1cccc(-c2cn3ccc(C)cc3n2)c1	-5%	.	.	.	.
CCS(=O)(=O)c1ccc(N=Nc2ccc(O)c3ncccc23)c(OC)c1	?	7.9µM*	?	?	?
Cc1ccc(O)c(NC(=O)CSc2n[nH]c(C)c2[N+](=O)[O-])c1	?	2.5µM*	?	-17%[46.1 µM]	?
CCOc1ccc(CCNC(=O)c2oc(=O)c3ccccc3c2-c2ccc(C)cc2)cc1OCC	.	-3%	-1%	?	2%[46.1 µM]
Cc1ccc(NC(=O)c2ccc(-n3cncn3)c([N+](=O)[O-])c2)cc1	?	.	.	-15%	22%
CC(C)CC(=O)N1CCN(S(=O)(=O)c2ccccc2)CC1	-1%	.	.	5%	-1%
COc1ccc(CCNC(=O)c2ccccc2NC(=O)C2=C(C)OCCS2)cc1OC	-9%	.	.	.	.
COc1cc2c(cc1NC(=O)CSc1nc3cc(Cl)ccc3s1)oc1ccccc12	-3%	-9%	-3%	13%	?
O=C(c1cc(-c2ccc(Cl)cc2)on1)N1CCOCC1	3%	.	.	9.2µM*	?
CCOC(=O)c1c(NC(=O)c2ccccc2)sc2c1CCc1ccccc1-2	-22%	-3%	-12%	14%	?
Cc1cc(C)cc(NC(=S)NCc2ccc3[nH]c4c(c3c2)CCCC4)c1	?	?	-5%	3.7µM*	?
Cc1ccc(CSc2nnc(-c3ccc(NC(=O)CCc4ccccc4)cc3)n2C)cc1	.	-10%	-9%	.	.
SMILES	HCV inhibitor	Vaccinia mCherry	Vaccinia Venus	Lassa entry inh	Marburg entry inh
COc1ccc(C(=O)c2ccc(Cl)c([N+](=O)[O-])c2)cc1	?	-4%	-28%	?	5.8µM*
COc1ccccc1Oc1nc2c(C)cccn2c(=O)c1/C=C(\C#N)c1nc2ccccc2[nH]1	.	8%	15%	?	14%[46.1 µM]
COc1ccc(NC(=O)C2CC23CCN(Cc2cccc4ncccc24)CC3)cc1Cl (centres undefined)	.	-18%	-14%	.	.
N#Cc1c(-c2ccco2)cc(-c2cccnc2)nc1N	11µM*	.	.	-14%	?
Cc1cc(C)nc(Nc2nc3ccccc3s2)n1	29%	9%	-2%	-12%	7%[46.1 µM]
CCOC(=O)c1c(C)oc2c1c(C=NCC1CCCO1)c(O)c1ccccc12 (centres undefined)	-8%	-13%	-9%	4%	4%
O=C(NCC(c1ccc2c(c1)OCO2)N1CCOCC1)c1ccc(F)cc1 (centres undefined)	.	i	-3%	14%[46.1 µM]	.
Cc1ccc2[nH]cc(C(=O)CN3CCN(C)CC3)c2c1	29%	.	.	13%	?
CC1(C)[C@H]2CC=C(CN3CCC(N4CCC(C(=O)N5CCCC5)CC4)CC3)[C@@H]1C2	32µM*	?	-16%	-1%	-30%[46.1 µM]
NC(N)=NC(N)=Nc1ccc(SC(F)(F)F)cc1	11µM*	-22%	-19%	1%	?
Cc1cc(NC(=O)c2sccc2C)n(-c2nc3ccccc3[nH]2)n1	11µM*	?	?	-11%	?
COc1ccc(Br)cc1C(C[N+](=O)[O-])c1c(N)n(C)c(=O)n(C)c1=O (centres undefined)	4µM*	.	.	.	.
CCC(c1nnnn1CCc1ccccc1)N(Cc1ccco1)Cc1cc2cc(C)cc(C)c2[nH]c1=O (centres undefined)	10µM*	.	-21%	?	?
O=C(N/N=C/c1cc(Br)ccc1O)c1cccc(N2CCCC2=O)c1	?	7.9µM*	?	?	23µM*
CC(C)(C)CC(C)(C)N=C1Nc2cc(Cl)c(Cl)cc2N[C@]12C[C@H]1CCCC(=O)N3CC[C@@H](C2)[C@@H]13	.	i	-13%	.	.
CCN(CC)c1ccc(/C=N/NC(=O)CCC(=O)NCc2ccccc2)c(O)c1	?	10µM*	?	?	?
C=CC[C@@H]1C=C[C@H](ON=C(C)CCN2CCCCc3nc(C)c(C)cc32)[C@H](CO)O1	.	.	.	.	-23%[14.2 µM]
Cn1c(SCCOc2ccccc2F)nc2ccccc2c1=O	15%	-12%	-16%	3%	3.5µM*
Cc1nc2ccccc2c(=O)n1/N=C/c1ccc(O)cc1	13%	-7%	-6%	-3%	20%
CC(C)n1cc(CN2CCC(C(=O)Nc3ccc(Oc4ccccc4F)cc3)CC2)cn1	11µM*	.	.	.	.
Cc1nc(-c2cccc(NC(=O)COc3ccc(Cl)cc3)c2)cs1	.	-7%	-21%	?	13µM*
CCn1c(SCC(=O)N/N=C/c2ccc(C)s2)nc2ccccc21	?	?	-22%	-19%	2.6µM*
COc1ccc(NC(=O)Cn2c(=O)c3cccn3c3ccccc32)cc1	.	1%	-4%	-19%[46.1 µM]	.
Cc1nc2cc(NC(=O)c3ccc(Br)s3)ccc2s1	11µM*	.	.	.	.
O=C(Nc1cccc(Cl)c1)Nc1cccc(Cl)c1	-20%	?	?	-22%	?
